UGM FP inh = M. tuberculosis UGM enzyme inhibitors, primary screen, biochemical, fluorescence polarization, single point | UDP-galactopyranose mutase (Mycobacterium tuberculosis (strain ATCC 25618 / H37Rv)), … | purified UGM, fluorescence polarization probe displacement | inhibition, % at 10 µM | 320,000 tested, 0.06% active; in the data active = inhibition above about 10%, passing the limit was not always enough
Mtb FBA inh = Mtb FBA enzyme inhibitors, primary screen, biochemical, fluorescence, strain H37Rv | 360,000 tested, 2.3% active | purified M. tuberculosis FBA, fluorescence read-out | inhibition, % at 1 µM; in the data active = inhibition above about 27%
GDH-TPI inh = GDH-TPI coupling enzyme inhibitors, primary screen, artefact control for M. tuberculosis FBA inhibitor project, biochemical, absorbance, full deck. GDH-TPI coupled enzyme counterscreen, NADH absorbance. inhibition, % at 4.8 µM. 360,000 tested, 1.2% active. AID 588335, 2011; in the data active = inhibition above about 30%
Mtb bLac sens = beta-lactam sensitization of Mtb H37Rv, H37Rv | 330,000 tested, 0.27% active | inhibition, % at 25 µM | M. tuberculosis H37Rv growth with meropenem, percent inhibition | AID 434955, 2010; call rule not given here;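 also: growth measured after seven days incubation then overnight dye step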
Rv3671c inh = Rv3671c serine protease inhibitors, primary screen, biochemical, fluorescence polarization, M. tuberculosis H37Rv. P9WHR9. 320,000 tested, 0.048% active. inhibition, % at 5.96 µM. AID 2606, 2010; in the data active = inhibition above about 38%;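 also: extracellular domain of Rv3671c used as enzyme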
Target sequence (P9WHR9 whole entry, looked up, the tested form may be a part): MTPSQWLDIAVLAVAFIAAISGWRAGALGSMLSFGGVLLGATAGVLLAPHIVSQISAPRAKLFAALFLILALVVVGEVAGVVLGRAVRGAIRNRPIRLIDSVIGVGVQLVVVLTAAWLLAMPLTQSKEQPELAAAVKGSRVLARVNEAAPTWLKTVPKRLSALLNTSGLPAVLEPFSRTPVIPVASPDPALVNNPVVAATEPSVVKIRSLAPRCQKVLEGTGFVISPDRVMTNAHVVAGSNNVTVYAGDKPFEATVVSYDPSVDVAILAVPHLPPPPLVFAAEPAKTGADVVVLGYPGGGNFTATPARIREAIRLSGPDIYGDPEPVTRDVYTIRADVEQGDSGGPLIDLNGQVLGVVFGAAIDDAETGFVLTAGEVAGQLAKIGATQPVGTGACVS
Numbers stand for hits; 0 = inactive; ? = inconclusive; - = no result shown; + = active, no number. Sampled rows, rich in hits. Any-hit rate of the full collection: about 3.5%.

SMILES	UGM FP inh	Mtb FBA inh	GDH-TPI inh	Mtb bLac sens	Rv3671c inh
COc1cc(/C=N/NC(=O)c2ccc3c(c2)OCCO3)c(Br)c(Br)c1O	0	0	37	0	0
C/C(=N\NC(=O)c1cccc(S(=O)(=O)N2CCOCC2)c1)c1ccc(C)cc1	0	0	0	0	0
CC(C)c1ccc(CNC(=O)C2CCCN2S(=O)(=O)c2ccccc2)cc1 (configuration not stated)	0	0	0	0	0
COc1ccc(C2C3=C(CCCC3=O)N(CC(=O)O)C3=C2C(=O)CCC3)cc1Br	-	135	0	-	-
CCOC(=O)C1=C(C)NC(SC)=C(C#N)C1CC(C)C (configuration not stated)	0	0	32	0	0
CCCSc1nc2sc3c(c2c(=O)[nH]1)CCN(Cc1ccccc1)C3	0	85.8	0	0	0
CCCS(=O)(=O)NC(=O)C1(C)CCCN(C(=O)c2oc3ccccc3c2C)C1 (configuration not stated)	-	0	0	-	-
COc1ccccc1-c1coc2c(CN3CCN(CCO)CC3)c(O)ccc2c1=O	0	151.9	0	0	0
COc1ccc(N2CCN(S(=O)(=O)c3ccc(OC)c(C(=O)N4CCCC4)c3)CC2)cc1	0	0	0	0	0
Cc1cc(C(=O)OCC(=O)Nc2c(Cl)cccc2Cl)c(C)o1	10.1	0	0	0	0
CCOc1ccccc1Nc1ncnc2ccccc12	0	189	0	0	0
Cc1cnc(NC(=O)Nc2ccc(OCc3ccccc3)cc2)c(Br)c1	0	0	0	0	0
COc1ccc(OC)c(C(C(=O)NC2CCCCC2)N(C(=O)c2snc(C(N)=O)c2N)c2ccccc2OC)c1 (configuration not stated)	0	114.7	0	0	0
CCc1ccc(S(=O)(=O)ON2C(=O)c3ccccc3C2=O)cc1	-	30.2	0	-	-
O=C(O)c1ccc(N/N=C/c2ccncc2)cc1	0	0	31.6	0	0
CN(Cc1ccccc1F)C(=O)CNC(=O)Cc1cccc2ccccc12	0	0	0	0	0
O=C(NCCO)c1ccc2[nH]c3c(c2c1)CCCC3	0	0	0	0	0
CCC(C(=O)NN1C(=O)c2ccccc2C1=O)c1ccccc1 (configuration not stated)	0	0	0	0	0
CCOCCC(=O)Nc1ccc2c(c1)c(=O)n(C)n2C/C=C/c1ccccc1	-	113	0	-	-
C[C@H]1CN(c2ccccc2)C(=O)[C@@H]1CC(=O)Nc1ccccc1	-	0	0	-	-
Cc1cccc(Nc2c([N+](=O)[O-])c(=O)oc3ccccc23)c1	0	0	32	0	0
CCCCn1c(=NC(=O)c2cccnc2)c(C#N)cc2c(=O)n3cccc(C)c3nc21	0	194	0	0	0
COc1cccc(NC(=O)CSc2ccc3nnc(CCNC(=O)c4ccccc4)n3n2)c1	0	0	0	0	0
Cc1ccc(NC(=O)CCN2CCOCC2)cc1C	0	0	0	0	-
COc1ccc(C(=O)C2CCCN(C(=O)c3cccc(N4CCCC4=O)c3)C2)cc1OC (configuration not stated)	-	0	0	-	-
SMILES	UGM FP inh	Mtb FBA inh	GDH-TPI inh	Mtb bLac sens	Rv3671c inh
Cc1occc1C(=O)N/N=C/C=C/c1ccccc1	0	0	0	0	0
O=c1cc(CN2CCN(S(=O)(=O)c3ccc4c(c3)OCCO4)CC2)c2ccc(O)cc2o1	0	199	0	0	0
COc1c(C)cc(S(=O)(=O)NCc2ccccn2)c(C)c1C	0	0	0	0	0
Oc1ccc(/C=N/N=C/c2ccc(O)cc2)cc1	0	0	31	0	0
CCNc1oc(-c2cccc3ccccc23)nc1C#N	0	+	0	0	0
CC1(C)CCCN(C(=O)c2coc(=O)c(Br)c2)C1	-	51.2	0	-	-
CCOC(=O)N1CCC(NC(=O)c2ccc3c(c2)N(C)CCS3)CC1	0	113.6	0	0	0
CC(C1CC2CCC1C2)n1c(COc2ccccc2F)nnc1SCC(N)=O (configuration not stated)	0	+	0	0	0
COC(=O)C1(C)CCc2cc(OC)ccc2C1=O (configuration not stated)	0	0	0	0	0
Nc1nnc(CC(=O)N/N=C/c2ccc(-c3ccccc3Cl)o2)s1	0	0	38.9	0	0
Nc1nc(-c2ccccc2)c(-c2ccccc2)o1	0	0	0	0	0
CS(=O)(=O)N1CCN(C(=O)Cc2ccc(Br)cc2)CC1	0	0	0	0	0
COc1ccccc1-c1coc2c(CN3C(C)CCCC3C)c(O)ccc2c1=O (configuration not stated)	0	0	0	0	0
COCCNC(=S)N/N=C/c1ccc(-c2ccc([N+](=O)[O-])cc2)o1	0	0	32.5	0	0
CC1(C2CC2)NC(=O)N(CC(=O)Nc2ccccc2-c2ccccc2)C1=O (configuration not stated)	0	0	0	0	0
Nc1ccc(C(=O)N/N=C/c2cn(Cc3ccccc3)c3ccccc23)cc1	0	0	37	0	-
C=CCn1cccc(C(=O)Nc2ccc(N(C)C)cc2)c1=O	0	0	0	0	0
COc1cc(N)c2ncccc2c1Cl	-	46	0	-	-
O=C(O)c1ccc(N/N=C/c2cccc(C(F)(F)F)c2)cc1	0	0	0	0	0
COc1ccc(OC)c(C=NNC(=O)c2ccc(NS(=O)(=O)c3cccs3)cc2)c1	0	0	38.9	0	0
Cc1cccc(Nc2nnc(SCC(=O)NCC3CCCO3)s2)c1C (configuration not stated)	0	0	0	0	0
CN(c1ccccc1)c1ccc(/C=C(/CCC(=O)O)c2nc3ccccc3s2)cc1[N+](=O)[O-]	-	0	31.7	-	-
COc1cccc(N2CCN(C(C)C(=O)NC34CC5CC(CC(C5)C3)C4)CC2)c1 (configuration not stated)	0	0	0	0	0
NC(=O)Cn1c(O)c(N=NC(=O)CNC(=O)/C=C/c2ccccc2)c2ccccc21	0	0	36.5	0	0
Cc1nc(C)c(C(=O)N/N=C/c2cn(C)c3ccccc23)s1	0	0	34	0	0
SMILES	UGM FP inh	Mtb FBA inh	GDH-TPI inh	Mtb bLac sens	Rv3671c inh
COc1ccccc1NS(=O)(=O)c1cc(C(=O)N2CCCC2)ccc1F	-	0	0	-	-
N#CC(C#N)=Cc1ccc(OCC(=O)N2CCOCC2)cc1	0	0	0	0	0
COC(=O)c1ccc(OC)c(OC2CCCC2)c1	0	0	0	0	0
O=C(NN=Cc1ccccc1C(=O)O)c1ccc(NS(=O)(=O)c2cccs2)cc1	0	0	36.8	0	0
COc1ccc(C(=O)O)cc1NC(=S)NC(=O)C(c1ccccc1)c1ccccc1	0	0	0	?	0
COc1cc(NC(=O)C/C(C)=N/NC(=O)C2CCCCC2)c(OC)cc1Cl	0	0	0	0	0

Assay outcomes deposited in PubChem by several laboratories.
